Assay outcomes (PubChem)
WRN inhibitor: WRN helicase (human) inhibition. WRN helicase unwinding, fluorescent forked duplex, kinetic. Potency, µM (doses to about 114 µM), for inactives: at the top dose activity change, negative = inhibition, most hits filed as inhibitors. AID 651768. Q14191. actives 0.46% (n = 360,000); note: % is set by controls: 0 for no effect and ±100 for the full control effect; nearly all actives have a fitted effect of over 55% in size
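Primary qHTS, 1536-well format. 20 nM WRN + compound, 15 min RT; start with 100 nM forked fluorophore/quencher duplex, 2 mM ATP (final); kinetic read ex 525/em 598 nm.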
L3MBTL1 inh: L3MBTL1 (human) inhibition; Q9Y468; AlphaScreen L3MBTL1–H3K9me1 peptide binding; Potency, µM (highest dose often 57.1 µM), for the others: top-dose activity, negative = inhibition, usual class: inhibitors; actives 0.66% (n = 230,000); note: % is set by controls: 0 for no effect and ±100 for the full control effect; nearly all actives have a fitted effect of over 60% in size
Target sequence (Q9Y468 whole entry, looked up): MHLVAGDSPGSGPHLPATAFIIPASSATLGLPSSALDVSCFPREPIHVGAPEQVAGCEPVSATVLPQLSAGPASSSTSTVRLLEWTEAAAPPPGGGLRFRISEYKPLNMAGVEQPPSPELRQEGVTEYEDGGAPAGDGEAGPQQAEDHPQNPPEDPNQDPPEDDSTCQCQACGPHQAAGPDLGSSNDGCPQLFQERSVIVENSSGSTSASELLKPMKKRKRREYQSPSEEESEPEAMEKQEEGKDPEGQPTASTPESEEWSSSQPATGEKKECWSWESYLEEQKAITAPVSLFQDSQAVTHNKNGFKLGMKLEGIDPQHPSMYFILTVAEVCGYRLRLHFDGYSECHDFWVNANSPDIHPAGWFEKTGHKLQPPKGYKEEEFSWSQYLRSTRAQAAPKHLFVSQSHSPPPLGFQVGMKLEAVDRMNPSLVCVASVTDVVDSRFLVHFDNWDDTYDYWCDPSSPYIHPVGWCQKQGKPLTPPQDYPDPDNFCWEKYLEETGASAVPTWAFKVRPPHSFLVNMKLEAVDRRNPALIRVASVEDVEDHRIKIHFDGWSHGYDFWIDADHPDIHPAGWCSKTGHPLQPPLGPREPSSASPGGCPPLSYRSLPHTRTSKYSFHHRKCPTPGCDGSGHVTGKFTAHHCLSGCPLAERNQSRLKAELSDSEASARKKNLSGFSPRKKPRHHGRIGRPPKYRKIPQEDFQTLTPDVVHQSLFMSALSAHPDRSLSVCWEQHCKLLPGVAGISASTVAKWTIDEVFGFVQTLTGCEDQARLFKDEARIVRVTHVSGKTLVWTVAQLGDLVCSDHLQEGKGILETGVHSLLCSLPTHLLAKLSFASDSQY
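Read-out is AlphaScreen signal from streptavidin donor and nickel chelate acceptor beads (10 ug/mL final each) bridging L3MBTL1 (50 nM) and biotinylated K9-monomethylated H3(1-15) peptide (75 nM), after 30 min compound exposure at room temperature.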
POLB inh: blocks human DNA polymerase beta activity; actives 1.3% (n = 340,000); Pol beta primer extension/strand displacement, fluorescence kinetic; P06746; AID 485314; Potency, µM (series often up to 114 µM), for inactives: top-dose activity change, negative = inhibition, actives largely listed as inhibitors; note: % is set by controls: 0 for no effect and ±100 for the full control effect
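Pol beta (10 nM) and compounds were preincubated 15 min at room temperature, then 50 nM substrate (final) started primer extension/strand displacement. Reads were taken at 0 and 10 min; concentration-response data were fitted to a four-parameter Hill equation.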
POLI inh: DNA polymerase iota (human) inhibition | Q9UNA4 | Pol iota fluorescent replication assay, 10 min | Potency, µM (titrated, usually from 115 µM), for inactives: top-dose activity, negative = inhibition, usual class: inhibitors | actives 1% (n = 390,000)
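Fluorescent replication assay read twice, at 0 min and 10 min after adding 50 nM (final) substrate. Enzyme (10 nM) and compounds were first incubated 15 min at room temperature; enzyme-free buffer wells were negative controls.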
POLK inh: DNA polymerase kappa (human) inhibition; purified Pol kappa, fluorescent DNA synthesis assay, 10 min; Q9UBT6; actives 0.53% (n = 400,000); Potency, µM (highest dose often 107 µM), for inactives: at the highest dose activity, negative = inhibition, most hits filed as inhibitors; note: % is set by controls: 0 for no effect and ±100 for the full control effect
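Activity was followed as the change in fluorescence between reads at 0 and 10 min after starting the reaction with 50 nM substrate. Beforehand, 10 nM polymerase had been preincubated with compound for 15 min at room temperature.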
Pol eta inh: blocks human DNA polymerase eta activity; actives 1.2% (n = 390,000); Q9Y253; AID 588591; recombinant Pol eta, fluorescent DNA replication assay; Potency, µM (top dose mostly 114 µM), inactives show top-dose activity change, negative = inhibition, most hits filed as inhibitors; note: % is set by controls: 0 for no effect and ±100 for the full control effect
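Pol eta at 10 nM preincubated with compounds 15 min at room temperature; reaction started with fluorescent substrate (50 nM final) and read kinetically at 0 and 10 min.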
* hit, by the source's call; [ ] = dose if it differs, or a comment. Hits are enriched below; roughly 2.5% of the tested compounds scored in any of these assays. Calls come from the whole dose curve; as a rule, active = well fitted curve in the direction sought with a large enough effect; inconclusive = small, poorly fitted or top-dose-only effect, or another doubt; inactive = no such curve, though single readings can be large; an effect the other way counts as inactive or inconclusive. Potency is the fitted concentration of half-maximal effect.

Screening CCOC(=O)c1ccc(NC(=O)CSCc2ccco2)cc1 returned WRN inhibitor inconclusive, L3MBTL1 inh -4.9%, POLB inh inconclusive, POLI inh 25.1µM*, POLK inh inconclusive and Pol eta inh inconclusive.
Screening CC(=O)Nc1ccc(NC(=O)c2cc(-c3ccc(C)c(C)c3O)n[nH]2)cc1 returned WRN inhibitor -3.7%, POLB inh 2.4%, POLI inh 24.1%, POLK inh -8.4% and Pol eta inh -17.3%.
N#C/C(=C\c1cc(Cl)c(OCc2ccc(Cl)cc2)c(Cl)c1)C(N)=O was read as POLB inh -23.4%.
`Cc1oc2ccc(O)cc2c1C(=O)c1ccccc1` gave WRN inhibitor 4.7%, L3MBTL1 inh -3.4%, POLB inh -14.9%, POLI inh 103.5%, POLK inh -11.9% and Pol eta inh -16.6%.
`Cc1cc(C)cc(Cn2cc(CN3CC(N4CCN(CCO)CC4)CS3(=O)=O)nn2)c1` (stereo not given) gave WRN inhibitor -3.1%.
`COc1ccc(Cl)cc1NC(=O)CCn1nc(C)cc1C` gave POLB inh 31.6µM*, POLI inh inconclusive, POLK inh -28.5% and Pol eta inh -15.4%.
For O=C(Cc1ccccc1)NC1(O)C(=O)c2ccccc2C1=O the results were WRN inhibitor -1.8%[11.6 µM], POLB inh 30.9%, POLI inh 7.08µM*, POLK inh -1.2% and Pol eta inh inconclusive.
For CCOC(=O)C1CCCN(c2cc(=O)n(C3CCCCC3)c(=O)[nH]2)C1 (stereo not given) the results were WRN inhibitor -6.9%, POLB inh -10.2%, POLI inh -13.8%, POLK inh -4.8% and Pol eta inh -1.7%.
Screening CCOc1ccccc1NC(=O)Cn1c(=O)n(CCCC(=O)NCCOC)c(=O)c2cc(OC)c(OC)cc21 returned POLB inh 36.8%, POLI inh 89.1µM*, POLK inh inconclusive and Pol eta inh -3.9%.
O=c1cc(CNc2cc(Cl)ccc2Cl)nc2sccn12 was read as WRN inhibitor -2.1%, L3MBTL1 inh 36.9%, POLB inh 8.5%, POLI inh 142.2%, POLK inh -6.0% and Pol eta inh -19.1%.
`CCOc1ccc2oc(C(=O)N3CCN(c4ccccn4)CC3)c(C)c2c1` gave WRN inhibitor -21.3%, POLB inh inconclusive, POLI inh inconclusive, POLK inh -9.1% and Pol eta inh 20µM*.
For Cc1ccc(C(=O)O)cc1NC(=S)NC(=O)c1ccc(-c2ccc(Cl)cc2)o1 the results were WRN inhibitor -8.2%[11.6 µM], POLB inh 22.8%, POLI inh -9.3%, POLK inh -11.6% and Pol eta inh 50.1µM*.
Screening CC(C)n1c(=O)c2c(O)cc(=O)oc2c2ccccc21 returned WRN inhibitor -3.5%[11.6 µM], L3MBTL1 inh -13.0%, POLB inh 17.8µM*, POLI inh inconclusive, POLK inh inconclusive and Pol eta inh -28.6%.
`C=C(CCC(=O)c1ccccc1)C(=O)c1ccccc1` gave WRN inhibitor -16.4%[11.6 µM], L3MBTL1 inh 15.4%, POLB inh inconclusive, POLI inh inconclusive, POLK inh 3.7% and Pol eta inh 15.8µM*.
Screening Cc1ccc(S(=O)(=O)SC/C=C/CSS(=O)(=O)c2ccc(C)cc2)cc1 returned WRN inhibitor inconclusive, POLI inh 5.6%, POLK inh -2.8% and Pol eta inh -1.6%.
Screening Cc1cccc2cc(/C=N/Nc3ccc(C(=O)O)cc3)c(Cl)nc12 returned WRN inhibitor -12.4%, POLB inh inconclusive, POLI inh 5.3%, POLK inh -9.1% and Pol eta inh inconclusive.
Screening CC1(C)C(=O)Nc2ccccc2N1C(=O)COC(=O)c1cccs1 returned WRN inhibitor 0.8%[11.6 µM], L3MBTL1 inh -1.7%, POLI inh inconclusive, POLK inh inconclusive and Pol eta inh 25.1µM*.
For Cc1c(N)cc(S(=O)(=O)O)cc1NC(=O)c1cccc([N+](=O)[O-])c1 the results were WRN inhibitor -3.2%, POLI inh inconclusive, POLK inh -21.7% and Pol eta inh 28.2µM*.
For CCOC(=O)c1c(NC(=O)Nc2ccc(Cl)cc2)sc(C)c1C the results were WRN inhibitor 5.6%, L3MBTL1 inh 2.6%, POLB inh -10.8%, POLI inh 15.8%, POLK inh -2.3% and Pol eta inh -11.5%.
Cc1ccc(CN2CC(C(=O)Nc3ncc(C)s3)CC2=O)cc1 (stereo not given) was read as WRN inhibitor 10.1%, L3MBTL1 inh 3.0%, POLI inh 19.2%, POLK inh -3.6% and Pol eta inh 2.7%.
CCOC(=O)c1sc(Nc2nc3cc4c(cc3s2)OCO4)cc1C was read as WRN inhibitor -15.5%, L3MBTL1 inh 4.5%, POLB inh 35.5µM*, POLI inh 10.8%, POLK inh -5.5% and Pol eta inh inconclusive.
Screening S=c1[nH]nc(-c2ccccc2Cl)n1/N=C/C=C/c1ccco1 returned WRN inhibitor inconclusive, L3MBTL1 inh -7.1%, POLB inh 20µM*, POLI inh inconclusive, POLK inh 79.4µM* and Pol eta inh 50.1µM*.
For COc1ccc(CNc2ncnc3ccc(-c4ccccc4C#N)cc23)c(OC)c1 the results were POLK inh 39.8µM*.
